Reference: PubChem BioAssay (NCI)
Compounds without any hit were thinned out: in the full panel of roughly 83,000, 20% have a hit.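 Method: cells in 96-well plates; compound added at one concentration; 48 h incubation; percent growth measured; values under 10 scored active.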 Unmarked numbers belong to inactive results. Activity calls are given as the source filed them.

Test system: HL-60(TB) leukemia
Assay: NCI-60 one-dose screen, 48 h (100 = growth as untreated, 0 = no growth, -100 = all killed)
Details: 10 µM unless noted

Row | SMILES | growth
1 | CC(=O)Oc1ccc(C)cc1C | 95%
2 | COc1ccc(/C=C\c2cc(OC)c(OC)c(OC)c2)cc1OCC(=O)Nc1nc2ccccc2s1 | 18.7%
3 | CC1=C(NCCN2CCCC2)C(=O)c2c(OCc3ccc(C(F)(F)F)cc3)cccc2C1=O | -20.6% (active)
4 | O=C(Nc1cccc(F)c1)Nc1cccc(Cl)c1 | -10.6% (active)
5 | O=C1NC(=O)C(c2ccccc2)O1 (stereo not given) | 99.5%
6 | FC(F)(F)c1cn(CCN2CCOCC2)c2ncnc(Cl)c12 | -68.6% (active)
7 | COc1cc(NC(=O)c2cc3ccccc3cc2O)c(OC)cc1Cl | -29.2% (active)
8 | Oc1ccc(-c2nc3ccccc3s2)cc1CN(Cc1ccccn1)Cc1ccccn1 | 1.27% (active)
9 | C=C(C)[C@@H]1CC[C@]2(C(=O)OCCOCCOCC[P+](c3ccccc3)(c3ccccc3)c3ccccc3)CC[C@]3(C)[C@H](CC[C@@H]4[C@@]5(C)CC[C@H](C)C(C)(C)[C@@H]5CC[C@]43C)[C@@H]12 | -72.5% (active)
10 | O=C(CN1CCN(c2cc3c(cc2F)c(=O)c(C(=O)O)cn3C2CC2)CC1)Nc1ccc(C(=O)/C=C/c2ccc(Cl)cc2)cc1 | 134%
11 | CCOP(=O)(O)OP(=O)(O)OCC | 94.1%
12 | O=C(O)c1ccc2c3ccc(C(=O)O)c4c(C(=O)O)ccc(c5ccc(C(=O)O)c1c25)c43 | 111%
13 | CCOC(=O)C(CC(c1ccccc1)N1CCCCC1)[N+](=O)[O-] (stereo not given) | 73.4%
14 | CCCN(CCC)CCC(O)c1cc2c(c3ccccc13)CCCC2 (stereo not given) | 113%
15 | Clc1ccc(C2CC(c3cccc(Nc4ccncc4)c3)=NN2c2cc(Cl)cc(Cl)c2)cc1 (stereo not given) | 24.8%
16 | COc1cc2c(c(OC)c1OC)CCC(c1cccc(NC(=O)c3cccc(Br)c3)c1)O2 (stereo not given) | 97%
17 | O=C1OCC2=C1C(c1cccc(F)c1)c1cc3c(cc1N2CCO)CCC3 (stereo not given) | -29.8% (active)
18 | O=C(Nc1ccc2ncnc(Nc3cccc(C(F)(F)F)c3)c2c1)c1cccs1 | 47.9%
19 | O=C(Nc1ccc(-n2cc(-c3ccncc3)c(-c3ccc(O)c(Cl)c3)n2)cc1)c1ccc(Cl)c(Cl)c1 | 14.7%
20 | CCNC(=O)Oc1ccc(/C(=C(\C)c2ccccc2)c2ccc(OCCN3CCCCC3)cc2)cc1 | 45.5%

Row | SMILES | growth
21 | O=C(N/N=C/[C@@H](O)[C@H](O)[C@H](O)CO)c1ccc(NC(=O)c2cccnc2)cc1 | 99.4%
22 | COc1c(B(O)O)cc(F)cc1-c1nc2ccc3[nH]ncc3c2c2c1CCCC2 | -2.38% (active)
23 | O=C(Nc1ccc(Cl)cc1)Nc1ccc(Nc2nncc3ccccc23)cc1 | 18.1%
24 | C=C(CN1CC=CCC1)[C@@H]1CC[C@]2(COC(C)=O)CC[C@]3(C)[C@H](CC[C@@H]4[C@@]5(C)CC[C@H](O)C(C)(C)[C@@H]5CC[C@]43C)[C@@H]12 | 102%
25 | COc1cc(/C=C/c2cc(/C=C/c3ccc(O)c(OC)c3)n(C(=O)Nc3ccc(C)cc3)n2)ccc1O | -28.2% (active)
26 | CCOc1ccncc1[N+](=O)[O-] | 103%
27 | COc1cc(C(C)n2cc(-c3ccccc3)nn2)ccc1OC1CCCCC1 (stereo not given) | 43.7%
28 | NC(=NCCCC1(c2ccccc2)CCCC1)Nc1ccc(Cl)cc1 | 77.2%
29 | CCCCN1C(=O)/C(=c2\sc3n(c2=O)NC2C(N=3)N(CC)C(=O)N2CC)c2ccccc21 (stereo not given) | 21.3%
30 | Cc1nc2c3c(-c4ccccc4)c(-c4ccccc4)oc3ncn2n1 | 91.4%
31 | Cn1cc(-c2nonc2-c2c[nH]c3ccc(F)cc23)c2cc(Br)ccc21 | 56.5%
32 | COC12C=C/C(=C(/C(=O)OCc3cncnc3)C(=O)CCCCCCCCC3(OC)C=C/C(=C(/C(=O)OCc4cncnc4)C(=O)CCCCCCCC1)O3)O2 | -27.4% (active)
33 | c1ccc(-c2nnc(Nc3nnc(-c4ccccc4)s3)s2)cc1 | 103%
34 | c1ccc(Nc2ccccn2)nc1 | 101%
35 | CCC#CC[C@H]1C/C=C2/C(=O)C=C[C@@H]2C/C=C\CCCC(=O)O1 | -19.1% (active)
36 | COc1cccc(/C=N\Nc2ccc([N+](=O)[O-])cn2)c1O | 57.5%
37 | OCc1cccc2ccccc12 | 93.5%
38 | COc1ccc(-c2cc(-c3ccc(Cl)cc3)c(C#N)c(=O)n2CCCCCC(=O)Nc2ccccc2N)cc1 | -14.5% (active)
39 | C=CCCCCOc1ccccc1-c1cnc(OCCCCC=C)n1C | 66.5%
40 | NC(=S)NS(=O)(=O)c1ccc(N)cc1 | 94.5%
